Out of some 340,000 compounds screened, about 2,100 (0.62%) were called active.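 How the source made its calls: active means first-screen hits whose inhibition reached a set limit at any dose in the follow-up dose series; inconclusive means inhibition above the set first-screen limit but never retested; inactive means the rest.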 The list is a sample of the results. Measured potencies and affinities stand elsewhere.
target: Rac GTPase-activating protein 1 (Homo sapiens) (UniProt Q9H0H5); assay: MgcRacGAP GTPase-activating activity inhibitors, confirmation, biochemical, ADP Hunter fluorescence, primary and confirmatory (AID 624330); details: MgcRacGAP-stimulated Rac1 GTP hydrolysis, at 30 µM, hits give high values, GST-tagged Rac1 F28L mutant substrate;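 further: fluorescence reports GDP produced by GAP-driven GTP hydrolysis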
Sequence (Q9H0H5 whole entry, looked up): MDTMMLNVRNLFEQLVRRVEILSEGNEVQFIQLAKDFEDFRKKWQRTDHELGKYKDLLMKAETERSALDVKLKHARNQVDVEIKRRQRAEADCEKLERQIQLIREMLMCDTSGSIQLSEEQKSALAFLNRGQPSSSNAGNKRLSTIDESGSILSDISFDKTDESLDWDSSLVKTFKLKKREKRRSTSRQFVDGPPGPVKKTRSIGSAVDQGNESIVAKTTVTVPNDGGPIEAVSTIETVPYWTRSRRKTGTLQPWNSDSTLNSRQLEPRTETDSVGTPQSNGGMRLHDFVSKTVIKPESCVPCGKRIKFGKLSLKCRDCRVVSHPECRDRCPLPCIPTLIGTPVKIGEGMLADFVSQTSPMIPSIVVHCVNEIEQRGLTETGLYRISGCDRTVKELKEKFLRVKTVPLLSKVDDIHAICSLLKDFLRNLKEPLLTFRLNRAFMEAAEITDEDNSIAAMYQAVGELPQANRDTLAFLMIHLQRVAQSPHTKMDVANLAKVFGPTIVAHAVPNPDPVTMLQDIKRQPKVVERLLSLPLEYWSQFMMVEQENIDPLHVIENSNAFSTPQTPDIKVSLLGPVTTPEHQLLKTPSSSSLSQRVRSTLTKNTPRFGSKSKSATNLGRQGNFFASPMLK

inhibition, inactive:
O=C(CNS(=O)(=O)c1ccc([N+](=O)[O-])cc1)N/N=C\c1ccc(O)cc1 20.8%, O=C(N/N=C/c1ccc(Br)cc1)c1cc[n+](Cc2ccccc2)cc1 4.25%, O=C(CNS(=O)(=O)c1ccccc1)N/N=C\c1ccc(Cl)cc1 7.25%, CC(=O)Nc1ccc(/C=N\NC(=O)CNS(=O)(=O)c2ccc([N+](=O)[O-])cc2)cc1 9.49%, CC(=O)Nc1ccc(/C=N/NC(=O)CNS(=O)(=O)c2ccccc2)cc1 9.41%, O=C(N/N=C/c1ccc(OCc2ccccc2)cc1)c1cc[n+](Cc2ccccc2)cc1 13.8%, O=C(CNC(=O)c1ccccc1Br)N/N=C/c1cccnc1 7.98%, O=C(CNC(=O)c1ccccc1Br)N/N=C/c1ccccc1O 5.07%, COc1cc(C2N(c3cc(C)on3)C(=O)C3CCCN32)cc(OC)c1OC (configuration not stated) 4.47%, CCOC(=O)C(=O)/C(=C\N(C)C)c1onc(-c2c(F)cccc2Cl)c1C(=O)OC 4.69%, CSc1nc(C)cc(OCC#N)n1 5.78%, Cc1cccc(NC(=S)N2CCN(S(=O)(=O)c3ccc(F)cc3)CC2)c1 8.03%, CCCCCCN1C[C@@H](n2cc(COC(=O)c3ccccc3)nn2)[C@H](O)C[C@@H]1c1ccc(Cl)cc1 8.49%, Nc1ccc(-c2cn3cccnc3n2)cc1 -4.77%, COc1cccc(N2CCN(C(=O)CCc3nnc4ccc(N5CCCC5)nn34)CC2)c1 18%, O=C(COc1ccc(Cl)cc1)Nc1cc(S(=O)(=O)N2CCCCC2)ccc1N1CCCCC1 -10.3%, C=CCNC(=O)c1snnc1-c1ccccc1 5.75%, O=C(C[n+]1ccccc1)N/N=C/c1ccc(C(=O)O)cc1 2.14%, CCN(CC)c1ccc(/C=N/NC(=O)Cc2cccs2)cc1 18.5%, COc1ccc(/C=N/NC(=O)Cc2cccs2)cc1 3.05%, O=C(Cn1cnc([N+](=O)[O-])n1)N/N=C/c1ccccc1O 4.85%, O=C(Cn1cnc([N+](=O)[O-])n1)N/N=C/c1cc(Cl)ccc1O 11.2%, O=C(C[n+]1ccccc1)N/N=C/c1ccc(Br)cc1 -2.09%, CCOc1ccc(NC(=O)COc2cccc3cccnc23)cc1S(=O)(=O)N1CCCC1 5.24%, CC(C)c1[nH]nc2c1C(c1cccs1)C(C#N)=C(N)O2 (configuration not stated) 8.28%, CC(C)(C)S(=O)(=O)c1cnc2c(S(=O)(=O)c3ccccc3)cnn2c1N -3.04%, N#CCC(=O)Nc1ccc(C(=O)OCC(=O)N=c2sccn2Cc2ccccc2Cl)cc1 5.66%, CCOC(=O)c1c[nH]c(=O)c(Br)c1O 4.86%, COc1ccc(NS(=O)(=O)c2cc(NC(=O)c3ccco3)ccc2N2CCCC2)cc1 -4.14%, O=C(COC(=O)COc1ccccc1)Nc1ncc([N+](=O)[O-])s1 11.1%, COc1ccc(C(=O)OCC(=O)Nc2ncc([N+](=O)[O-])s2)cc1OC 21.6%, C/C(=N\OC(=O)Nc1ccc(Cl)cc1)c1ccc(F)c(F)c1 6.77%, CCOC(=O)N1CCN(C(=O)Cc2cccs2)CC1 9.5%, COc1ccc(CN2C(=O)C(CC(=O)NCCCN(C)C)CC(C(=O)N(C)C)=C2C)cc1 (configuration not stated) 12.7%, CN(CCc1ccccn1)c1ncnc2[nH]ncc12 6.58%, Cc1sc2ncnc(N(C)Cc3cccs3)c2c1C 10.9%, COc1ccc(CNC(=O)CCCn2nc([N+](=O)[O-])cc2C)cc1 9%, O=C1c2ccccc2C(=O)N1c1nc(-c2cccs2)cs1 13.9%, O=C1CCCCCN1Cc1ccccc1 3.56%, O=C1CCCCCCCN1Cc1ccccc1 1.03%, COc1ccc(NC(=O)Nc2ccon2)cc1OC 7.89%, COc1ccc(CN2CCN(C(=O)c3ccco3)CC2)cc1OC 11.2%, COc1cc(OC)c(OC)cc1CN1CCN(Cc2ccco2)CC1 20.1%, FC(F)(F)c1ccc(CN2CCN(Cc3ccco3)CC2)cc1 15.3%, Cc1ccc(S(=O)(=O)N2CCN(Cc3ccco3)CC2)c(C)c1 3.78%, COc1ccc(CN2CCN(Cc3ccco3)CC2)cc1 29.8%, CCc1ccc(S(=O)(=O)N2CCN(Cc3ccco3)CC2)cc1 6.82%, CCCc1ccc(S(=O)(=O)N2CCN(Cc3ccco3)CC2)cc1 8.89%, Cc1cccc(CN2CCSCC2)c1 23.8%, CCc1sc(C(=O)NCCCN2CCCC2=O)cc1Br -10%, Cc1ccc(C)c(S(=O)(=O)N2CCN(C(=O)CSc3ccccc3)CC2)c1 8.52%, CC(Sc1nnc(-c2ccncc2)n1C)C(=O)NCC1CCCO1 (configuration not stated) 1.73%, CN(C)CCOC(=O)CC12CC3CC(C1)CC(CC(=O)OCCN(C)C)(C3)C2 5.06%, COc1cccc(CNC(=O)c2ccc(S(=O)(=O)N3CCCCC3)cc2)c1 9.59%, Cc1ccc(S(=O)(=O)Nc2cc(=O)[nH]c(SCC(=O)Nc3ccccc3C(F)(F)F)n2)cc1 5.86%, CCOC(=O)CC(NC(=O)CCc1c(C)nc2nc(C)nn2c1C)c1ccc(OC(C)C)cc1 (configuration not stated) 8.74%, CCOc1ccc(C(=O)O)cc1OC 5.02%, CCOc1ccc(C(N)=O)cc1OC -0.9%, CCN(CC)Cc1cc(C(C)=O)ccc1OCC(C)C -0.12%, CCCOc1ccc(N)cc1N 18.7%, COc1ccc2[nH]c3c(c2c1)CCN1C(=O)C(CC(=O)NCCC2=CCCCC2)C[C@H](C(=O)N2CCCCC2)[C@@]31CCc1ccccc1 (some centres not stated) 3.14%, CCc1nc(N)c(C#N)c(-c2ccc(F)cc2)c1C 16%

Reference: PubChem BioAssay AID624330 (Southern Research Specialized Biocontainment Screening …, 2012)
